Key:
Experiment in all cases: PBM binding z-score (relative to random genomic background probes); higher = stronger binding; sequences stand for … in GC…GCGATTGACAGCGTAGAATGAAGG
[1] = test system: PPARg:RXRa DBDmut IVT, anti-RXR (DBD mutation: RXRa K156A/R161A, NR concentration 270 nM, RXRa partner concentration 90 nM)
Outline: (§1)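 Custom Agilent 4×180K protein-binding microarrays carried double-stranded probes. Their 34-nt variable regions held direct-repeat seeds, single-nucleotide variants, half-site ablations and random human genomic background sequences. Arrays were incubated 1 h with ligand-free nuclear receptor dimers in PBS pH 7.4, 2% milk, 0.02% Triton X-100, 1 mM DTT, 0.2 mg/mL BSA and 0.4 mg/ml salmon testes DNA. Antibodies against each partner (one per run) detected binding, and scanned fluorescence was regression-normalized. Binding z-scores use random background probes as reference.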

[2] = test system: PPARg:RXRa IVT, anti-PPARg (NR concentration 270 nM, RXRa partner concentration 90 nM)
Outline: as §1

[3] = test system: PPARg DBDmut:RXRa IVT, anti-PPARg (DBD mutation: PPARg1 K132A/R137A, NR concentration 270 nM, RXRa partner concentration 90 nM)
Outline: as §1

[4] = test system: PPARg DBDmut IVT, anti-PPARg (DBD mutation: PPARg1 K132A/R137A, NR concentration 270 nM)
Outline: as §1

[5] = test system: PPARg homodimer (NR concentration 180 nM)
Outline: as §1

[6] = test system: PXR:RXRa (NR concentration 270 nM, RXRa partner concentration 90 nM)
Outline: as §1

[7] = test system: PXR homodimer (NR concentration 270 nM)
Outline: as §1

[8] = test system: RARa:RXR (NR concentration 270 nM, RXRa partner concentration 90 nM)
Outline: as §1

[9] = test system: RARa homodimer (NR concentration 270 nM)
Outline: as §1

[10] = test system: RARb:RXRa (NR concentration 270 nM, RXRa partner concentration 90 nM)
Outline: as §1

[11] = test system: RARb homodimer (NR concentration 270 nM)
Outline: as §1

[12] = test system: RARg:RXRa (NR concentration 270 nM, RXRa partner concentration 90 nM)
Outline: as §1

[13] = test system: RARg homodimer (NR concentration 270 nM)
Outline: as §1

[14] = test system: RXRa DBDmut IVT, anti-RXR (DBD mutation: RXRa K156A/R161A, NR concentration 90 nM)
Outline: as §1

[15] = test system: THRa:RXRa (NR concentration 90 nM, RXRa partner concentration 90 nM)
Outline: as §1

[16] = test system: THRa homodimer (NR concentration 90 nM)
Outline: as §1

[17] = test system: VDR homodimer (NR concentration 270 nM)
Outline: as §1

[18] = test system: VDR:RXRa (NR concentration 270 nM, RXRa partner concentration 90 nM)
Outline: as §1

Row | Sequence | PBM binding z-score [1] | PBM binding z-score [2] | PBM binding z-score [3] | PBM binding z-score [4] | PBM binding z-score [5] | PBM binding z-score [6] | PBM binding z-score [7] | PBM binding z-score [8] | PBM binding z-score [9] | PBM binding z-score [10] | PBM binding z-score [11] | PBM binding z-score [12] | PBM binding z-score [13] | PBM binding z-score [14] | PBM binding z-score [15] | PBM binding z-score [16] | PBM binding z-score [17] | PBM binding z-score [18]
1 | GCTAGTTTGTCAGTAAAAGGTCACACACCGGTCG | 0.319 | 2.75 | 0.759 | 0.562 | 4.4 | 4.95 | 1.22 | 5.77 | 2.54 | 4.12 | 5.18 | 5.07 | 4.23 | 1.18 | 3.6 | 1.61 | 2.4 | –
2 | GCTTACGGGTCAAAGGTTACAGCATGAATAGAAT | 5.26 | 6.43 | 2.32 | 2.26 | 5.3 | 6.45 | 0.418 | 8.5 | 1.16 | 4.7 | 3.57 | 7.1 | 5.1 | 2.74 | 3.93 | 0.157 | 1.75 | –
3 | TGAATGAAGTTAAAGATCAGGGAACGTGGCGTCG | -0.838 | -0.0985 | 0.102 | 0.236 | -0.094 | -0.563 | -0.811 | -0.169 | -0.374 | -0.227 | -1 | -0.156 | 0.00438 | -0.803 | -0.586 | -1.06 | -0.533 | –
4 | TATTGTAGATCAAAGGTTAAGAAAGCCGAAGCCT | 1.27 | 4.2 | 1.1 | 1.23 | 1.87 | 2.16 | 0.399 | 3.1 | 0.703 | 2.07 | 1.38 | 2.06 | 1.28 | -0.592 | 1.37 | -0.344 | 0.214 | 1.54
5 | CTCGAAAGGTGGTGCTCAGGTGAGTATACCAAAC | -0.605 | 0.359 | -0.543 | -0.314 | 0.0565 | -0.599 | -0.22 | 0.343 | -0.47 | 0.237 | 0.207 | 0.0538 | -0.152 | -0.443 | 1.78 | 0.504 | -0.0516 | –
6 | TCTCGGATGACACGAAAGGTCAGAGCTCGACATC | 1.88 | 1.33 | 0.619 | 1.03 | 3.4 | 3.7 | 0.17 | 4.37 | 1.07 | 3.68 | 4.3 | 4.19 | 3.99 | 1.08 | 2.79 | 0.526 | 0.594 | 2.94
7 | CCTACTGGGCGACGAAAGGTCATTGATTCAGTGA | 1.64 | 2.57 | -0.823 | -0.515 | 1.98 | 4.56 | 0.841 | 4.47 | 0.351 | 3.75 | 4.11 | 4.14 | 3.31 | 0.216 | 3.13 | 0.124 | 1.38 | –
8 | CGTCCAAGGTCATAGGAGGTCATTGAAGACAGAT | 3.6 | 4.68 | 0.258 | 0.325 | 4.58 | 7.17 | 10 | 6.52 | 2.32 | 5.47 | 5.6 | 7.14 | 7.75 | 4.08 | 5.39 | 3.7 | 6.14 | –
9 | ATCGAAAGGTCGAGTTGAGTATAGAGAAAGGGAA | -0.0281 | 1.21 | 0.792 | 0.196 | 1.65 | 2.74 | 0.316 | 3.29 | 0.834 | 3.88 | 2.39 | 4.11 | 4.31 | 1.89 | 2.23 | -0.17 | 1 | –
10 | ATATGTGGGTTATCGGGTCATTCAGTTTGCGCAT | 7.02 | 7.14 | 3.15 | 3.66 | 3.07 | 3.93 | 7.1 | 3.81 | 2.31 | 2.42 | 3.15 | 2.99 | 2.07 | 1.99 | 3.45 | 3.41 | 4.15 | –
11 | CCTACTGGGCCATTCAGAGGTTATTGATCATATG | 4.41 | 3.71 | 0.418 | 0.252 | 0.658 | 0.724 | 0.159 | 0.877 | 0.171 | 0.712 | 1.19 | 1.1 | 0.495 | 0.368 | 0.915 | 0.14 | 0.749 | –
12 | AGTCAAAATTCACTAGGTAACGTAAGATTCAGCT | 1.45 | 2.58 | 1.21 | 0.716 | 1.09 | 0.12 | 0.568 | 1.48 | 1.44 | 0.258 | 0.0175 | 0.434 | 0.425 | 0.24 | 0.806 | 0.608 | 0.272 | –
13 | ATATGCAGGTTATCGGGTCATTCAGTTTGCGCAT | 4.84 | 5.2 | 2.48 | 0.956 | 2.06 | 3.99 | 7.38 | 4.1 | 0.986 | 2.51 | 2.95 | 3.29 | 2.2 | 1.56 | 3.49 | 2.55 | 4 | –
14 | TCTAGTTGGTCATGGAGGTCACACACGACGGGTA | 2.58 | 3.96 | 1.39 | 1.01 | 3.56 | 4.8 | 2.15 | 4.97 | 2.88 | 3.77 | 4.43 | 4.86 | 5.01 | 1.01 | 3.61 | 2.8 | 3.38 | –
15 | CCGACTGGGGCAAAGGTTACCATGCTCAGTACGA | 4.91 | 6.34 | 0.168 | -0.503 | 1.36 | 2.28 | -0.702 | 4.09 | -0.847 | 2.63 | 2.01 | 3.66 | 1.55 | -0.0654 | 1.74 | -0.38 | -0.359 | 1.64
16 | TTACCAAGGTTAAAGGTCGTTGATGCACGCCTTG | 2.09 | 4.53 | 0.805 | 0.292 | 2.41 | 5.16 | 0.943 | 6.63 | 0.588 | 3.68 | 3.04 | 5.05 | 3.09 | 1.88 | 3.63 | 0.88 | 2.29 | 4.55

— the supplement of paper PMC6555819
